# The list is not random: actives were taken first. Their share in the collection is about 3.7%.
# Tau ThT inhib = tau fibrillization inhibition (ThT binding) | recombinant tau K18 P301L, heparin-induced fibrillization, ThT fluorescence | P10636 | AID 1460 | Potency, µM (highest dose often 57.4 µM), for inactives: top-dose activity, negative = inhibition, hits mostly inhibitors | 270,000 compounds, 2.1% hits; further: on the % scale 0 is the no-effect control and ±100 the full control effect; nearly all actives have a fitted effect of over 55% in size
# Target sequence (P10636 561-689 P618L limits assumed): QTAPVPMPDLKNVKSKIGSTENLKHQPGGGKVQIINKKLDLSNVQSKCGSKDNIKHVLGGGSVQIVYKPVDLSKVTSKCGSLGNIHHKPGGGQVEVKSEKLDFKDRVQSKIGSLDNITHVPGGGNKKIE
#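 K18 P301L tau (15 uM + 0.24 uM Alexa 594-tagged), heparin 20 uM, NaOAc pH 7, 6 h 37 C; ThT 30 uM, 1 h RT, ex 450/em 510 nm.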
# Tau fluor counter = counter-screen for tau fibril formation inhibitors. tau K18 P301L Alexa594 fluorescence, heparin fibrillization. Potency, µM (top dose mostly 57.7 µM), for the others: at the highest dose activity change, negative = decrease. 280,000 compounds, 0.93% hits. AID 1463; further: on the % scale 0 is the no-effect control and ±100 the full control effect; nearly all actives have a fitted effect of over 55% in size
#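 Human tau K18 P301L (15 uM unlabeled, 0.24 uM Alexa 594-labeled) in 100 mM sodium acetate pH 7 with 20 uM heparin, 6 hr at 37 C. ThT 30 uM added, 1 hr ambient; Alexa 594 FP and total fluorescence read at 555/632 nm.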
# HttQ103 aggreg = inhibitors of mutant huntingtin aggregate formation in PC12 cells; PC12 HttQ103-GFP aggregates, Acumen cytometry, 40 h; Potency, µM (titrated, usually from 46.1 µM), for the others: top-dose activity change, negative = inhibition, hits mostly inhibitors; 220,000 compounds, 1.1% hits; further: on the % scale 0 is the no-effect control and ±100 the full control effect; nearly all actives have a fitted effect of over 60% in size
#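 Multiplexed with ATP-based cell death, this channel scores GFP aggregates in PC12 cells expressing inducible HTTex1-Q103-GFP. Induction used 100 nM tebufenozide; compounds were tested in concentration series.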
# HTT cytoprotect = Huntington cell model cytoprotection by ATP luminescence | Potency, µM (doses to about 56.4 µM), inactives show cytoprotection (ATP increase), hits mostly activators | PC12 HTT-Q103 induced, cytoprotection, ATP luminescence, 40 h | 230,000 compounds, 0.14% hits; further: % of control where 0% means no effect; nearly all actives have a fitted effect of over 45% in size
#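 Compounds were screened for protection of PC12 cells against cell death after tebufenozide induction (100 nM final) of mutant Huntingtin exon 1 (Q103) fused to GFP.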
# Tau fibril FP = inhibitors of human tau fibril formation; P10636; K18 P301L tau heparin fibrillization, Alexa594 FP, 6 h; Potency, µM (top dose mostly 57.7 µM), for inactives: at the highest dose activity, negative = inhibition, actives largely listed as inhibitors; 280,000 compounds, 0.39% hits; further: on the % scale 0 is the no-effect control and ±100 the full control effect; nearly all actives have a fitted effect of over 55% in size
#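 Quantitative HTS format: compounds meet 15 uM recombinant K18 P301L tau and Alexa 594-tau tracer in 100 mM sodium acetate pH 7; 20 uM heparin triggers fibrillization at 37 C over 6 hr; FP gives the signal.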
# * hit, by the source's call; ? = inconclusive; . = no result given; ! = not active in a repeat; [ ] = dose if it differs, or a comment. The call rests on the fitted dose curve; in most records, active means well fitted curve in the direction sought with a large enough effect; inconclusive means small, poorly fitted or top-dose-only effect, or another doubt; inactive means no such curve, though single readings can be large; an effect the other way counts as inactive or inconclusive. Potency means the concentration at half of the fitted maximal effect.
SMILES,Tau ThT inhib,Tau fluor counter,HttQ103 aggreg,HTT cytoprotect,Tau fibril FP
N#Cc1c(Nc2ccccc2)sc(C(=O)c2ccc(F)cc2)c1N,?,?,10.8%,.,1.4%
COc1ccc(C2=CC(c3ccccc3Cl)n3nc(-c4ccc(C)cc4)nc3N2)cc1 (stereo not given),-2.6%,-13.3%,.,.,?
O=C(c1cnccn1)N1CCC2(CC1)CCN(c1cccc(-c3ccccc3)c1)CC2,.,.,.,11.8%,.
CCCCCCCCCCCCCCCCn1cc[n+](C)c1,?,-16.0%,12.6µM*!,-40.8%[10 µM],11.0%
CN(c1ccccc1)S(=O)(=O)c1ccc(NC(=O)c2ccc(-c3ccccc3)cc2)cc1,?,-29.8%,12.6µM*,-36.9%,?
COc1ccc(Cl)cc1NS(=O)(=O)c1c(C)[nH]c(=O)[nH]c1=O,28.2µM*,?,.,.,?
Cc1ccccc1CNC(=O)c1ccc2c(c1)c(C)c(C)n2C,-16.0%,-21.6%,.,.,10.2%
CC(=O)c1cccc(NC(=O)Nc2cnn(Cc3ccc(Cl)cc3Cl)c2)c1,-10.1%,8.91µM*[quencher],-38.6%,-19.5%,?
O=C(C#Cc1ccccc1)c1cccc([N+](=O)[O-])c1,?,?,12.6µM*,-92.0%,-9.1%
CCn1cc(C(=O)N(C)c2cc(C)ccc2C)c2cc(OC)c(OC)cc2c1=O,-2.0%,-3.8%,.,.,-2.9%
CC1CCN(C2=C(NS(=O)(=O)c3ccc(Cl)cc3)C(=O)c3ccccc3C2=O)CC1,?,?,?,11.0%[10 µM],-6.8%
CN(/N=C/c1ccc(O)cc1O)c1nc(-c2ccccc2)cc(-c2ccccc2)n1,?,14.1µM*[quencher],5.3%,21.6%[10 µM],?
C[C@@H](NC(=O)/C(C#N)=C/c1ccc(O)c(O)c1)c1ccccc1,?,?,.,-16.7%,4.3%
COc1ccc(NC(=S)N/N=C2\CC(C)(C)Oc3ccc(O)cc32)cc1,?,28.2µM*[quencher],-8.0%,3.6%[10 µM],-3.8%
COc1ccc2c(c1)cc1c(=O)n(CC(=O)NC3CC3)nc(C)n12,9.4%,9.9%,.,.,0.9%
CC1CCCN(S(=O)(=O)c2ccc(NC(=O)c3cccc(-n4cnnn4)c3)cc2)C1 (stereo not given),12.0%,?,-11.0%,-16.8%[10 µM],?
COc1ccc(NCc2cc3cc4c(cc3n(CC(=O)Nc3ccc(F)cc3)c2=O)OCCO4)cc1,-6.6%,11.2µM*[quencher],.,.,?
NC(=O)N/N=C/c1cn(-c2ccccc2)nc1-c1cccs1,15.8%,-25.3%,6.2%,-143.6%,-11.7%
CCC(CC)=NNc1cccc([N+](=O)[O-])c1,5.5%,-1.6%,4.5%,5.8%[10 µM],6.2%
NC(=O)NCCS[C@H]1CCCC[C@@H]1O,.,.,.,-9.5%[10 µM],.
CCCOc1cccc(C2c3c(-c4ccccc4O)n[nH]c3C(=O)N2Cc2ccco2)c1 (stereo not given),-6.0%,?,.,.,?
COc1ccccc1/C=C/C(=O)Nc1ccc2c(c1)OCCO2,?,?,-6.4%,0.4%[0.074 µM],3.1%
CC(C)CC(=O)Nc1nnc(S(=O)(=O)N2CCc3ccccc32)s1,2.24µM*,?,.,.,11.7%
O=S(=O)(Nc1ccc(Cc2ccncc2)cc1)c1ccc(Cl)c(Cl)c1,-7.4%,-29.7%,11.2µM*,-60.0%,1.3%
O=S(=O)(NC1CC1)c1ccc(S(=O)(=O)N2CCCC(c3nc(-c4cccnc4)no3)C2)cc1 (stereo not given),-0.2%,-10.2%,11.2µM*,-6.0%[10 µM],-1.1%
CN1CCN(S(=O)(=O)c2ccc(NC(=O)Nc3cccc(Cl)c3)cc2)CC1,?,?,-1.0%,-0.1%[0.074 µM],17.8µM*
Cc1ccc(C(=O)NC2(O)C(=O)c3ccccc3C2=O)cc1C,.,-10.6%,-17.3%[9.22 µM],-3.3%[10 µM],3.98µM*
COc1cccc(C(=O)NC(=S)Nc2ccc3oc(=O)ccc3c2)c1,-9.7%,-8.9%,-20.1%,-4.7%[10 µM],-6.0%

# Source: PubChem BioAssay
